Sampled rows, rich in hits. Any-hit rate of the full collection: about 7.8%.
LASV entry inh – qHTS for Inhibitors of binding or entry into cells for Lassa Virus; Potency, µM (top dose mostly 37.9 µM), most hits filed as inhibitors; AID 540256, 2011; 300,000 compounds, 1.2% hits; Lassa virus pseudotype entry inhibition, cell reporter; calls by dose curve; tested in HEK293 cells; also: nearly all actives have a fitted effect of over 50% in size
VACV mCherry inh – qHTS for Stage-Specific Inhibitors of Vaccinia Orthopoxvirus: mCherry Reporter Primary qHTS; AID 720579, 2013; Potency, µM (highest dose often 36.5 µM), usual class: inhibitors; 310,000 compounds, 0.63% hits; Vaccinia virus mCherry reporter infection, fluorescence; calls by dose curve; tested in A549 cells; also: nearly all actives have a fitted effect of over 35% in size
HCMV inh – qHTS Assay for inhibitors of the human cytomegalovirus (HCMV); HFF cells, HCMV-luciferase reporter, 72 h; stronger effect = lower value; activity change, negative = inhibition, % at 57.5 µM; 410,000 compounds, 4.5% hits; in the data active = activity change below about -60%; inconclusive = no clear call, values can overlap the other calls; inactive = above about -39%
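After 16 h attachment at 37C, HFF cells received test compound and HCMV-luciferase (1 PFU/cell); reporter luminescence read 72 h later, data normalized against buffer-only and known inhibitor Salinomycin.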
Vaccinia Venus – qHTS for Stage-Specific Inhibitors of Vaccinia Orthopoxvirus: Venus Reporter Primary qHTS | Vaccinia virus Venus reporter expression, fluorescence | Potency, µM (series often up to 36.5 µM), usual class: inhibitors | 330,000 compounds, 0.46% hits | AID 720580, 2013; calls by dose curve; tested in A549 cells; also: nearly all actives have a fitted effect of over 30% in size
Marburg entry inh – qHTS for inhibitors of binding or entry into cells for Marburg Virus | Marburg virus pseudotyped entry inhibition, cell reporter | Potency, µM (series often up to 37.8 µM), usual class: inhibitors | 300,000 compounds, 1.8% hits; calls by dose curve; tested in HEK293 cells
HCV inhibitor – qHTS Assay for Inhibitors of Hepatitis C Virus (HCV); Potency, µM (top dose mostly 41.8 µM), actives largely listed as inhibitors; Huh7.5.1 HCVcc-Cre infection, luciferase reporter, 44 h; 340,000 compounds, 3.4% hits; active = well fitted inhibition curve with a large enough effect; inconclusive = small, poorly fitted or top-dose-only effect, or another doubt; inactive = no such curve, though single readings can be large or run the other way
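HCVcc-Cre virus at an moi near 0.5 was added right after compound to cells cultured 4 h from seeding (1,000 cells/well). Luciferase activity was determined 44 h later, 15 min after substrate addition at RT.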
Large screens that a line does not name were inactive.

COC(=O)c1ccc(NC(=O)c2cccc(N3C(=O)C4C5C=CC(C6CC56)C4C3=O)c2)cc1 (stereo not given)	LASV entry inh inconclusive, Marburg entry inh inconclusive, HCV inhibitor 5.01µM
CCCCn1c(N)c(N(CC(C)C)C(=O)C2CC(=O)N(c3ccc(C)cc3)C2)c(=O)[nH]c1=O (stereo not given)	HCMV inh -89
FC(F)(F)c1cccc(-c2cc(C3CCNCC3)[nH]n2)c1	LASV entry inh inconclusive, HCMV inh -72.5, Marburg entry inh inconclusive, HCV inhibitor inconclusive
Cc1cccc(-n2ncc3c2CCCC3NC(=O)CN2CCOC2=O)c1C (stereo not given)	none (no result: LASV entry inh, VACV mCherry inh, Vaccinia Venus, Marburg entry inh)
CC1=CC(O)C(O)C2(C)C1CC1OC(=O)C(O)C3C(C)C(O)C4(O)OCC13C42 (stereo not given)	LASV entry inh inconclusive, VACV mCherry inh inconclusive, Vaccinia Venus 7.9µM, Marburg entry inh inconclusive (no result: HCMV inh)
COc1ccc(CNC(=O)Cn2c(SCC(=O)Nc3ccc(OC)cc3)nc3ccccc32)cc1	none (no result: Marburg entry inh, HCV inhibitor)
O=C(CCS(=O)(=O)c1nc(-c2ccc3c(c2)OCO3)cc(C(F)(F)F)n1)Nc1ccc(F)cc1F	VACV mCherry inh inconclusive, Marburg entry inh inconclusive (no result: HCV inhibitor)
CCSc1nc2c(c(=O)n(C)c(=O)n2C)n1Cc1ccc(Cl)cc1	HCV inhibitor inconclusive
Cc1nc(SCC(=O)Nc2cccc(Cl)c2)n[nH]1	none
O=c1ccc(-c2ccccc2)nn1Cc1c(F)cccc1Cl	LASV entry inh inconclusive (no result: HCV inhibitor)
O=C(c1ccc(Cl)c(S(=O)(=O)N2CCCCCC2)c1)N1CCCCC1	none (no result: LASV entry inh, VACV mCherry inh, Vaccinia Venus, Marburg entry inh)
Cc1cc(C)c(NC(=O)CNC(=O)c2cc([N+](=O)[O-])ccc2N2CCOCC2)c(C)c1	LASV entry inh inconclusive, Marburg entry inh inconclusive, HCV inhibitor 25µM
Cc1ccc(C(=O)CC2(O)C(=O)N(CCc3ccccc3)c3ccc(Cl)cc32)cc1 (stereo not given)	LASV entry inh inconclusive, VACV mCherry inh inconclusive, HCMV inh -104 (no result: HCV inhibitor)
C=CCNC(=S)N/N=C/c1ccc(C)cc1C	LASV entry inh inconclusive, HCMV inh -62, Marburg entry inh inconclusive
COc1ccccc1C1C=C(c2ccc(Cl)cc2)Nc2nc(-c3ccc(Cl)cc3)nn21 (stereo not given)	LASV entry inh inconclusive, HCMV inh -78, Marburg entry inh inconclusive (no result: HCV inhibitor)
COc1ccc(-c2cnnn2-c2ccc(NC(=O)c3ccc(S(=O)(=O)N4CCCCC4)cc3)cc2)cc1	LASV entry inh 7.1µM
CCOC(=O)c1cc(-c2ccc(F)cc2)n(CCC(=O)NCCc2ccc(C)cc2)c1C	none (no result: Marburg entry inh, HCV inhibitor)
Cc1nn(C(C)C(=O)Nc2ccccc2Cl)c(=O)c2nn(-c3ccccc3)c(C)c12 (stereo not given)	LASV entry inh inconclusive, HCMV inh -62, Marburg entry inh inconclusive
CCN(CC)c1nc(C)c(C(C)=O)cc1C#N	Vaccinia Venus inconclusive (no result: VACV mCherry inh)
Cc1cccc(/C=C/C(=O)c2ccc(NC3=NCCCS3)cc2)c1	HCMV inh -98.0, Vaccinia Venus inconclusive, Marburg entry inh inconclusive, HCV inhibitor 11.2µM
CCSc1nnc(-c2ccc(C)cc2)c2ccccc12	LASV entry inh inconclusive, VACV mCherry inh inconclusive, HCMV inh -62, Vaccinia Venus inconclusive, Marburg entry inh inconclusive, HCV inhibitor inconclusive
O=C(Nc1ccc(OC(F)F)c(Cl)c1)Nc1ccc2c(c1)OCO2	HCV inhibitor 18µM (no result: VACV mCherry inh, Vaccinia Venus)
CCOc1ccc(C2c3[nH]c4ccccc4c3CCN2C(=O)CCC2CCCC2)cc1 (stereo not given)	LASV entry inh inconclusive, HCMV inh -80 (no result: Marburg entry inh, HCV inhibitor)
CCN1CCN(C(=O)c2ccc3c(c2)N(Cc2cc(C)ccc2C)C(=O)c2ccccc2S3=O)CC1 (stereo not given)	none (no result: HCV inhibitor)
CC1Cc2nc(SCC(=O)NCc3ccccc3)n(Cc3ccccc3)c(=O)c2S1 (stereo not given)	HCV inhibitor inconclusive (no result: LASV entry inh, Marburg entry inh)
COc1cc(/C=N\NC(=O)CNC(=O)C(c2ccccc2)c2ccccc2)ccc1O	HCV inhibitor inconclusive
COC(=O)c1ccccc1NC(=O)C(C)n1nc(C)c2c(C)n(-c3ccccc3)nc2c1=O (stereo not given)	HCMV inh inconclusive (no result: LASV entry inh, VACV mCherry inh, Vaccinia Venus, Marburg entry inh)
CCC1=NN(C(=O)c2ccccc2Br)C(O)(c2ccc(Br)cc2)C1 (stereo not given)	VACV mCherry inh inconclusive (no result: LASV entry inh, Marburg entry inh)
Cc1ccccc1NC(=O)CSc1nnc(-c2ccccn2)o1	Marburg entry inh inconclusive
COc1cccc(CNC(=O)c2cc(S(=O)(=O)N3CCCCCC3)cn2C)c1	none (no result: Marburg entry inh, HCV inhibitor)
CCCCn1c(N)c(N(CCOC)C(=O)c2ccc(N3CCCC3=O)cc2)c(=O)[nH]c1=O	HCMV inh -101 (no result: LASV entry inh, VACV mCherry inh, Vaccinia Venus, Marburg entry inh)

Compound activity as filed in PubChem BioAssay.
